Mtb MenB inh – inhibitors of Mycobacterium tuberculosis MenB enzyme | P9WNP5 | MenB enzyme assay, absorbance read-out | inhibition, % (no concentration beside the values) | actives 0.43% (n = 100,000); in the data active means inhibition above about 21%, passing the limit was not always enough
Target sequence (P9WNP5 whole entry, looked up): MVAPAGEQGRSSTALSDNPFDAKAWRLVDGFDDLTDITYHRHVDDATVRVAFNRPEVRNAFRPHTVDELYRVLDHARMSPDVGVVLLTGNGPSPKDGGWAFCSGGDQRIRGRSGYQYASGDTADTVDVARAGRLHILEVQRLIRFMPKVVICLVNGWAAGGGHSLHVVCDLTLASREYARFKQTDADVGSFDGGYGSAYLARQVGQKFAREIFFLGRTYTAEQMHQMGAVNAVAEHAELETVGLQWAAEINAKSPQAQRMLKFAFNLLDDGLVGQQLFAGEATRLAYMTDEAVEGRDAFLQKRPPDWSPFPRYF
MbtI inh – blocks the Mycobacterium tuberculosis siderophore enzyme MbtI. P9WFX0. purified MbtI enzyme, fluorescence intensity read-out. inhibition, % (test concentration not listed). actives 0.89% (n = 100,000). AID 493033; in the data active means inhibition mostly above about 56%, no sharp cut-off; inactive means mostly below about 77%
AID504770 – growth inhibitors of E. coli YBA685 in a screen for V. cholerae RctB (chromosome II replication) inhibitors; E. coli YBA685 rctB-dependent plasmid, OD600 growth, 3 h; hits give low values; z-score (concentration not given with the values); AID 504770; actives 0.27% (n = 130,000); in the data active means z-score below about -2, passing the limit was not always enough
Polio RdRp inh – poliovirus RNA polymerase inhibition; poliovirus polymerase elongation, fluorescence polarization; hits give low values; actives 0.66% (n = 150,000); % elongation, % (compound at 16.7 µg/mL); P03300; in the data active means % elongation below about 90%
Each line names hits and unclear results; the compound was inactive in the other large screens; ! = repeats disagree. Hits are enriched below; roughly 1.5% of the tested compounds scored in any of these assays.

C=Cc1ccc2c(c1)N(C)C(=C)S2	MbtI inh 62 (no result: Mtb MenB inh)
c1ccc2c(c1)Nc1ccccc1S2	none
COc1ccc(-c2cc(-c3ccccc3)c(C#N)c(SCC(O)CS(=O)(=O)Cc3ccccc3)n2)cc1 (centres undefined)	none (no result: Mtb MenB inh, MbtI inh, AID504770)
Cc1nn(-c2ccccc2)c2c1P(=S)(N1CCOCC1)OC(c1ccccc1)=N2 (centres undefined)	Polio RdRp inh 88
CCN(CC)C(=O)Oc1cc(C(F)(F)F)nc(-c2ccc(Cl)cc2)n1	none (no result: Mtb MenB inh, MbtI inh, Polio RdRp inh)
O=C(Nc1cccc(-c2cn3cccnc3n2)c1)c1ccccc1C(F)(F)F	none
CN(C)C(=S)SCc1ccc(Cl)cc1Cl	none (no result: Mtb MenB inh)
CCN(CC)CCNc1ncnc2c1cnn2-c1ccc(F)cc1	none
Cc1ccc(-n2nc(C(=O)NC(C)CCc3ccccc3)c3c4ccccc4n(C)c3c2=O)cc1 (centres undefined)	AID504770 -2.8
Cc1ccc(Nc2nn(CN3CCOCC3)c(=S)s2)cc1	MbtI inh 89.7
N/C(=N\OC(=O)Oc1ccccc1)c1ccccn1	none
Nc1nnc(SCC(O)Cn2c3c(c4ccccc42)CCCC3)s1 (centres undefined)	Mtb MenB inh 25 (no result: MbtI inh)
COc1ccc(C=C2C(=O)N(C)C(=S)N(C)C2=O)c(C)c1	none
CN(C)C(=O)N1CCN(S(=O)(=O)c2ccccc2)CC1	Mtb MenB inh 37
COc1ccc(C(=O)COC(=O)c2ccc(N)cc2)cc1	none
CC(C)C(NC(=O)c1ccccc1)C(=O)O (centres undefined)	none
Cc1cc(C)c(C#N)c(Cl)n1	none
CCCCCCCc1c(C#N)c(N)[nH]c(=S)c1C#N	MbtI inh 97, Polio RdRp inh 69
CN(Cc1ccccc1)C(=O)c1sc2ccccc2c1Cl	none (no result: Mtb MenB inh, MbtI inh, Polio RdRp inh)
c1coc(-c2nnc(-c3ccco3)nn2)c1	Polio RdRp inh 43
COC(=O)c1cc(NC(=S)NN2CCOCC2)cc(C(=O)OC)c1	Mtb MenB inh 45
Nc1nonc1/C(=N/O)N1CCCC1	none
CCN(CC)P1(=S)N(c2ccccc2)N=C2C=C(C)c3ccccc3N21 (centres undefined)	Polio RdRp inh 68
COc1ccc2cc([C@H](C)C(=O)O)ccc2c1	none
CCCSc1nc(-c2ccccc2)[nH]c1S(=O)(=O)c1ccc(C)cc1	Polio RdRp inh -16 (no result: Mtb MenB inh, MbtI inh, AID504770)
S=C(Nc1ccc(Cl)cc1)NN1CCOCC1	none
OCc1nc2ccccc2n1Cc1ccccc1Cl	none
O=C(CSc1cccc[n+]1[O-])c1cccs1	MbtI inh 98 (no result: Mtb MenB inh)
COc1ccc(OCCN(C)C(=O)c2ccc(-n3cccn3)cc2)cc1	none
Cc1nc2ccc(N=Cc3ccc(Br)cc3)cc2s1	AID504770 -2.35
COC(=O)Cc1csc(NC(C)(C)C)n1	none
COCCNC(=S)N1CCCN(c2nc3cc(C)ccc3cc2C#N)CC1	Mtb MenB inh 21
Nc1ccc(S(=O)(=O)CCSS(=O)(=O)c2ccc(N)cc2)cc1	MbtI inh 99, Polio RdRp inh 63
O=C1C=CC(=O)c2c(O)cccc21	Polio RdRp inh 87.0!
CN(C)C(=O)CSc1ccccc1C(=O)O	none
Cc1ccc2cc(C#N)c(N3CCCN(C(=O)C4CCCCC4)CC3)nc2c1	none
Cc1ccc(NC(=O)CCC(=O)c2cccs2)cc1	none
CC1CN(C(=O)c2ccc3c(c2)OCO3)C(C)CN1C(=O)c1ccc2c(c1)OCO2 (centres undefined)	none (no result: Mtb MenB inh, Polio RdRp inh)
CN(Cc1nc2ccccc2c(=O)[nH]1)C(=O)COc1ccc2c(c1)CCC2	Polio RdRp inh 55
COC(=O)Nc1sc(C)cc1C(=O)OC	none
c1ccc(-c2nnc(SCc3cn4ccccc4n3)o2)cc1	none (no result: Mtb MenB inh, MbtI inh, Polio RdRp inh)
COc1ccc(CCNC2=CC(=O)OC23CCCCC3)cc1OC	Polio RdRp inh 72 (no result: MbtI inh)
O=C(OCC1CCNCC1)c1ccc(F)cc1	Mtb MenB inh 27
CCCN=C1NN=C(c2cc(C)n(Cc3ccc4c(c3)OCO4)c2C)CS1	none
COc1ccc(NC(=O)c2sc(=S)n3c2[nH]c(=O)c2ccccc23)cc1	MbtI inh 94
c1ccc(-n2ncc3c(N4CCN(c5ncccn5)CC4)ncnc32)cc1	none
O=C(CC(NC(c1ccccc1)c1ccccc1)C(=O)O)c1ccc(Cl)cc1 (centres undefined)	Mtb MenB inh 72 (no result: MbtI inh)
C=C/C=C(\C=C(C)C)N(C(=O)NC1CCCCC1)C1=NCCCS1	Mtb MenB inh 29
Cn1c(=O)cc2c3c(cccc31)C(=O)c1ccccc1-2	none
CN(C)S(=O)(=O)c1cccc(-c2nnc(SCc3cc(Cl)cc4c3OCOC4)n2N)c1	Polio RdRp inh 80
CCCn1c(SCC(=O)c2ccc3c(c2)OCCO3)nnc1-c1ccco1	AID504770 -3.8
CCc1ccc(C=C2C(=O)N(C)C(=S)N(C)C2=O)cc1	MbtI inh 99
COC(=O)c1nnn(-c2nonc2N)c1CSC#N	MbtI inh 74
CCc1ccc(NC(=O)C(C)n2nnc3sc(-c4ccccc4)cc3c2=O)cc1 (centres undefined)	Polio RdRp inh 79 (no result: Mtb MenB inh, MbtI inh, AID504770)
CN(C)C(=O)CSc1nc2cc(Cl)ccc2o1	none (no result: Polio RdRp inh)
CCOC(=O)c1nnn(-c2nonc2-n2cccc2)c1C	none
CN1CCC(N(Cc2ccco2)C(=O)c2cc3sccc3n2Cc2ccccc2)CC1	none
O=C(CC1Sc2ncnn2C1=O)Nc1ccc(Br)cc1 (centres undefined)	MbtI inh 99 (no result: Mtb MenB inh, Polio RdRp inh)
COC(=O)c1cc(C)sc1N	MbtI inh 95
O=c1cc(CSc2ccc(Cl)cc2)[nH]c(=S)[nH]1	MbtI inh 58
O=C(c1ccc(Cl)cc1)N1CCCC(c2nc(-c3ccc(Cl)cc3)no2)C1 (centres undefined)	none
CCOc1ccccc1-c1n[nH]c(=S)n1N	Polio RdRp inh 83
O=C(OCc1cc(=O)oc2cc(O)ccc12)c1nc(Cl)ccc1Cl	Polio RdRp inh 88.0
Clc1ccc(-n2cccc2)cc1	none (no result: Mtb MenB inh, Polio RdRp inh)
CCCCN(C)C(=O)CCC(=O)NNc1nc2ccccc2c2nc(C)nn12	Polio RdRp inh 81 (no result: Mtb MenB inh, MbtI inh, AID504770)
O=C(Nc1nccs1)C1CCC(CNS(=O)(=O)c2cccc3nsnc23)CC1 (centres undefined)	none (no result: Mtb MenB inh, MbtI inh, Polio RdRp inh)
O=C(Nc1ccc2c(c1)OCCO2)C1CCCN(S(=O)(=O)Cc2ccccc2)C1 (centres undefined)	Mtb MenB inh 56
O=C(O)CN=C1NC2(CCCC2)Cc2ccccc21	Mtb MenB inh 34
N=C1S/C(=C\c2ccc(-c3ccccc3F)o2)C(=O)N1c1ccc2c(c1)OCO2	none
Cc1cc(N)c(N)cc1C	none
CCOc1cc(OCC)c(/C=N/O)c(OCC)c1	none (no result: Mtb MenB inh, MbtI inh, Polio RdRp inh)
Cc1nc(-c2ccc(C(=O)O)cc2)cs1	Mtb MenB inh 28
O=c1[nH]c(=S)[nH]c(O)c1-c1ccccc1	MbtI inh 85
O=c1[nH]ccn(-c2ccccc2)c1=O	none
Cc1cc(C)nc(SCC(=O)OCN2C(=O)c3ccccc3C2=O)n1	none
O=C(Nc1ccccc1)Nc1ccc2snnc2c1	AID504770 -2.6
O=C1c2ccccc2C(=O)c2c1oc1c3c(ccc21)OCN(C1CCCC1)C3	Polio RdRp inh 83
COc1ccc(CSc2nnc(C)s2)cc1F	Mtb MenB inh 56
Cc1cn([C@H]2C[C@H](N=[N+]=[N-])[C@@H](CO)O2)c(=O)[nH]c1=O	AID504770 -2.5
O=C1C=CC(=O)N1c1cccc2ccccc12	MbtI inh 89 (no result: Mtb MenB inh)
COc1ccccc1N1C(=O)C=CC1=O	MbtI inh 98 (no result: Mtb MenB inh)
